# Assay results as given in PubChem BioAssay (NCATS).
# Unmarked numbers belong to inactive results. Records with an inconclusive call do not appear. The source made the active and inactive calls. Unless noted, calls come from the whole dose curve; as a rule, active = well fitted curve in either direction with a large enough effect (not every such curve was filed as active); inconclusive = small, poorly fitted or top-dose-only effect, or another doubt; inactive = flat fitted curve, though single readings scatter.
# Key:
# [1] = target: Lysosomal acid glucosylceramidase (Homo sapiens) (UniProt P04062); assay: Glucocerebrosidase-p2 (AID 348; in the data active = potency below about 10 µM; note: potency is the fitted concentration of half-maximal effect); details: purified GBA, blue fluorogenic substrate, 40 min
# Lysosomal acid glucosylceramidase (Homo sapiens), sequence (P04062 whole entry, looked up): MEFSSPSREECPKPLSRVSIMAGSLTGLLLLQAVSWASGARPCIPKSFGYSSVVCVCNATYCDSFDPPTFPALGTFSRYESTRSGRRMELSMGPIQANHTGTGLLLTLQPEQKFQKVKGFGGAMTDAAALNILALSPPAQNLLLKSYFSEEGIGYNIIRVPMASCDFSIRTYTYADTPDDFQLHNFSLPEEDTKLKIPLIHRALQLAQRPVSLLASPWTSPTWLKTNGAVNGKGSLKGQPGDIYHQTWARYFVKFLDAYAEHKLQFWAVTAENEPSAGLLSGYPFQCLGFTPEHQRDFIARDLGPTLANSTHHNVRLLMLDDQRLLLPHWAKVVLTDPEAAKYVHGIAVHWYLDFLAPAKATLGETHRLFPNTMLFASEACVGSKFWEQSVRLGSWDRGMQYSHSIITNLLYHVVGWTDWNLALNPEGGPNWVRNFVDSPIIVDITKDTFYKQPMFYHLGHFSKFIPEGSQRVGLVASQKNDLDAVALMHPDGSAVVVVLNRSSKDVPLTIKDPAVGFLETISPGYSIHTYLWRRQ
# In short: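 Normal human glucocerebrosidase (0.2 nM) with blue fluorogenic substrate (80 uM final) in citrate/phosphate pH 5.9 with 10mM sodium taurocholate, 0.01% tween-20; 40 min RT, NaOH/glycine stop; fluorescence Ex 365/Em 440; AC50 from a titration from 0.6 nM upwards.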
# [2] = AP1 Signaling Pathway (AID 357); details: ME-180 AP-1-bla reporter, EGF-induced, beta-lactamase ratio, 5 h; at 7.69 µM (top of the series) unless noted;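 note: ME-180 reporter cells stimulated with EGF at its EC50 level; % is set by controls: 0 for no effect and ±100 for the full control effect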
# In short: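 Titration-series screen for positive or negative modulators of EC50 EGF-induced signaling in ME-180 cells carrying an AP-1-driven beta-lactamase reporter. After 5 hours at 37 degrees Celsius, CCF4 460nm/530nm emission ratio gave %Activity; AC50 values derived.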
# [3] = target: Cytochrome P450 1A2 (Homo sapiens) (UniProt P05177); assay: p450-cyp1a2 (AID 410; calls by dose curve; note: potency is the fitted concentration of half-maximal effect;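 for activity change, negative = inhibition: -100% = full effect of reference inhibitor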); details: recombinant CYP1A2, luciferin-ME demethylation, luminescence; series mostly up to 57 µM
# Cytochrome P450 1A2 (Homo sapiens), sequence (P05177 whole entry, looked up): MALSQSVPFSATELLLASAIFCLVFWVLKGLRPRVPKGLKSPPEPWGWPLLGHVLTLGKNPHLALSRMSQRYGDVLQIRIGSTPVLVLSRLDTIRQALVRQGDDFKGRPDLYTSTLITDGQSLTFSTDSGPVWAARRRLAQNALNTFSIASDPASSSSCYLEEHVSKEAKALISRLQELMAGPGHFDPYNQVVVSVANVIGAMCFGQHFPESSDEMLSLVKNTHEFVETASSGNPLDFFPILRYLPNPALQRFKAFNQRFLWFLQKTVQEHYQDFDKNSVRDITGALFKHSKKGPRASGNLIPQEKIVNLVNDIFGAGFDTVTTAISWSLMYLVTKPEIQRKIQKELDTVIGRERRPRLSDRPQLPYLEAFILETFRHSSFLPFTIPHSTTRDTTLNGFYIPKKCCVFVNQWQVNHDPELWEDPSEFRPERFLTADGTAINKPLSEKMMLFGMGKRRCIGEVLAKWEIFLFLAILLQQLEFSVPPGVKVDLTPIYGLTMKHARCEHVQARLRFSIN
# In short: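 Luminescent demethylation readout: Luciferin-ME (100uM, equal to Km) turned over by 20nM CYP1A2 for 60 min at room temperature after NADPH regeneration addition, following 10 min compound preincubation. Normalization used 57 uM furafylline as full inhibition.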
# [4] = NFAT Signaling Pathway (AID 444); details: Jurkat NFAT-bla M1, carbachol, beta-lactamase ratio, 5 h; at 7.69 µM (top of the series) unless noted;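 note: carbachol stimulus at about its EC50 of 1 µM final; % is set by controls: 0 for no effect and ±100 for the full control effect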
# In short: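 Jurkat cells with NFAT-driven β-lactamase reporter and co-expressed M1 receptor, stimulated with carbachol (final 1 uM, ~EC50), compound titration, 5 h at 37 °C. CCF4 loaded 1 h at RT; 460/530 nm ratio gave %activity and AC50.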
# [5] = Stat Signaling Pathway (AID 446); details: ME-180 SIE beta-lactamase reporter, IL-6 stimulated, 5 h; at 7.69 µM (top of the series) unless noted;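 note: ME-180 cervical cancer cells given 40 pM IL-6 alongside compound; SIE-controlled beta-lactamase reporter measured as 460/530 nm FRET emission ratio; % is set by controls: 0 for no effect and ±100 for the full control effect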
# In short: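 Emission at 460 and 530 nm (excitation 405 nm) reports SIE-controlled beta-lactamase in ME-180 cells. Cells received compound with 40 pM IL-6 for 5 hrs at 37 C; data scaled between 300 pM IL-6 and 125 nM JAK-inhibitor controls.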
# [6] = target: Glucocorticoid receptor (Homo sapiens) (UniProt P04150); assay: GR-EFC Redistribution (AID 451; calls by dose curve; note: potency is the fitted concentration of half-maximal effect); details: CHO-K1 GR-EFC translocation, beta-gal luminescence, 2 h
# Glucocorticoid receptor (Homo sapiens), sequence (P04150 whole entry, looked up, the tested form may be a part): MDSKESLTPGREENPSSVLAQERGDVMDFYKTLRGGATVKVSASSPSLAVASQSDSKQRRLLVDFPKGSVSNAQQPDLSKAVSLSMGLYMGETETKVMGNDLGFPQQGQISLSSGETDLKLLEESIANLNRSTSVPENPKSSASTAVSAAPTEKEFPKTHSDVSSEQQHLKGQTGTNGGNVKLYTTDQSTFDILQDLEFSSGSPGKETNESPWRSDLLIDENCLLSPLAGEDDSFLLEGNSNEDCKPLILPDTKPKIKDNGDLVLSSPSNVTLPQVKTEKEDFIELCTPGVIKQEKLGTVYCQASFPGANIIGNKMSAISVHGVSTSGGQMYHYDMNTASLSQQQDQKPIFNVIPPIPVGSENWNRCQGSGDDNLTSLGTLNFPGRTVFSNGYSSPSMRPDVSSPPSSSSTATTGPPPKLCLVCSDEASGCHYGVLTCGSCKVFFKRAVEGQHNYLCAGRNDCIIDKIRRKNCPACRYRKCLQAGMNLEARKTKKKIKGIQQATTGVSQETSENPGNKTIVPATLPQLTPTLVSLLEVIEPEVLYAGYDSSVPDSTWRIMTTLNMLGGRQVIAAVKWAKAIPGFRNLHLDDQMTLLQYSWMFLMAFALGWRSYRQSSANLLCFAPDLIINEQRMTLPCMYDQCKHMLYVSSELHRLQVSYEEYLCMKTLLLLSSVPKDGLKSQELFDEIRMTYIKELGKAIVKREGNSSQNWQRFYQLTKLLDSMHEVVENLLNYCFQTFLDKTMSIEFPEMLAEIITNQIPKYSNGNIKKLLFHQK
# In short: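 CHO-K1 cells expressing nuclear EA and GR-ED fragments of b-gal; compounds titrated up to 46 uM final, 2 h at 37 C. GR nuclear translocation read as complemented b-gal luminescence after 1 h RT detection.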
# [7] = target: Mitogen-activated protein kinase 10 (Mus musculus) (UniProt Q61831); assay: JNK3 AlphaScreen Assay (AID 530); details: JNK3 lysate, c-Jun phosphorylation; series mostly up to 57.1 µM;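 note: kinase came from lysate of stimulated human HepG2 cells; signal reports phosphorylation of biotinylated GST-cJun 1-79 at Ser73 with 10 µM ATP; % is set by controls: 0 for no effect and ±100 for the full control effect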
# In short: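 Activity was read by AlphaScreen after JNK3-containing HepG2 lysate (cytokine pre-activated) phosphorylated biotinylated GST-cJun with 10 uM ATP at room temperature. Phospho-Ser73 cJun antibody with Protein-A acceptor beads provided detection.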
# [8] = target: 3',5'-cyclic-AMP phosphodiesterase 4B (Homo sapiens) (UniProt Q07343); assay: qHTS Assay for Inhibitors of PDE-IV (AID 607; active = well fitted activation curve with a large enough effect in the main read-out, with a control signal flat, not every such curve was filed as active; note: % of control where 0% means no effect); details: HEK293 ACTOne CNG channel cells, membrane potential fluorescence; series mostly up to 22.9 µM
# 3',5'-cyclic-AMP phosphodiesterase 4B (Homo sapiens), sequence (Q07343 whole entry, looked up): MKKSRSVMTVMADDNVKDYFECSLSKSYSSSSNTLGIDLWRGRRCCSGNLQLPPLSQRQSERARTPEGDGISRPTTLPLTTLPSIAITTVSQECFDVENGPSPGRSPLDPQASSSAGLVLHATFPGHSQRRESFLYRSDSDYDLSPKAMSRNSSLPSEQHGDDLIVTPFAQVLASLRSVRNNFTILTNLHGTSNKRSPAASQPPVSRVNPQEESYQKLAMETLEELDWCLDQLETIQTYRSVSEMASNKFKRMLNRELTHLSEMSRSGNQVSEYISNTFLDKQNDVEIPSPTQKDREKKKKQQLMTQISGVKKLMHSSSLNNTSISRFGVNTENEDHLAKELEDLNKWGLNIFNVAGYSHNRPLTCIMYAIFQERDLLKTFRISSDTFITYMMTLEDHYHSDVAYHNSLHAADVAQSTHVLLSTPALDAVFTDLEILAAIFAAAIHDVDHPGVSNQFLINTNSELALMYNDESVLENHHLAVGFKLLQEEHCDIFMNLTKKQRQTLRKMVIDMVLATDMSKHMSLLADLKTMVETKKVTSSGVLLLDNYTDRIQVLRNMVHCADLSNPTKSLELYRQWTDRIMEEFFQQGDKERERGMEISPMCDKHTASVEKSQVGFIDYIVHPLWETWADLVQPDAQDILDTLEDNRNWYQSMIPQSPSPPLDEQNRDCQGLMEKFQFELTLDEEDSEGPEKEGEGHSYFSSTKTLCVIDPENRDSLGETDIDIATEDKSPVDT
# In short: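 The readout is membrane depolarisation from a cAMP-sensing CNG channel, detected with a potential dye at ex 535/em 590. Cells were HEK293-derived (endogenous PDE-IV) at 1000 cells/well, titrated up to 22.9 uM final.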
# [9] = Primary qHTS for small molecule stabilizers of the endoplasmic reticulum resident proteome: Secreted ER Calcium Modulated Protein (SERCaMP) assay (AID 1508630; active = well fitted curve in the direction sought with a large enough effect; an effect the other way counts as inactive or inconclusive; note: % is set by controls: 0 for no effect and ±100 for the full control effect); details: SH-SY5Y GLuc-SERCaMP (Gaussia luciferase released on ER calcium loss) secretion, thapsigargin, luminescence; series mostly up to 38.4 µM
# In short: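 The SH-SY5Y reporter protocol was run at 3 concentrations up to 38.3 uM (primary) or 11 concentrations (follow-up): 16 h compound, 100 nM thapsigargin for 4 h, then extracellular luciferase luminescence.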
# [10] = target: Glucocorticoid receptor (Homo sapiens) (UniProt P04150); assay: GR-GFP Redistribution (AID 450;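 active = compounds whose dose series gives a full or clear partial fitted curve of increased nuclear translocation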; note: potency is the fitted concentration of half-maximal effect); details: U2OS GR-GFP nuclear translocation, laser cytometry, 2 h
# [11] = target: Cytochrome P450 3A4 (Homo sapiens) (UniProt P08684); assay: qHTS Assay for Activators of Cytochrome P450 3A4 (AID 885; active = well fitted curve in the direction sought with a large enough effect; an effect the other way counts as inactive or inconclusive; note: nearly all actives have a fitted effect of over 65% in size); details: recombinant CYP3A4, Luciferin-PPXE luminescence, 60 min; series mostly up to 57.1 µM
# Cytochrome P450 3A4 (Homo sapiens), sequence (P08684 whole entry, looked up): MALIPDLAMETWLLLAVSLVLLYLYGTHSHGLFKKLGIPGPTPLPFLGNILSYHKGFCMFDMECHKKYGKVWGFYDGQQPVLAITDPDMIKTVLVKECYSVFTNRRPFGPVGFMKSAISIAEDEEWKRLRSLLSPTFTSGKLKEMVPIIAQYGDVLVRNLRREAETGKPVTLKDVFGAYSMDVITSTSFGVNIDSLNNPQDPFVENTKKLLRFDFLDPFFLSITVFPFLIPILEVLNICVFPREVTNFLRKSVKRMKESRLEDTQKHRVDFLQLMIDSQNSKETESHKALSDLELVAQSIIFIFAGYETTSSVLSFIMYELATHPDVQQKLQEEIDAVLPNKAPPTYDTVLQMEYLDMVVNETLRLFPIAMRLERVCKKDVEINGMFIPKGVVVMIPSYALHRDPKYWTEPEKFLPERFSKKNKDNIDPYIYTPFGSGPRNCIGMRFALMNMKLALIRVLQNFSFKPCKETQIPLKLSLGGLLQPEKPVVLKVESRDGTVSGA
# In short: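 Activators are scored by enhanced luminescence from CYP3A4 conversion of luciferin-PPXE (25uM, equal to KM) to luciferin, after 60 min at RT with an NADPH-regenerating system.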
# [12] = target: Cytochrome P450 2C9 (Homo sapiens) (UniProt P11712); assay: qHTS Assay for Inhibitors and Substrates of Cytochrome P450 2C9 (AID 883; active = well fitted curve in the direction sought with a large enough effect; an effect the other way counts as inactive or inconclusive; note: % is set by controls: 0 for no effect and ±100 for the full control effect; nearly all actives have a fitted effect of over 60% in size); details: recombinant CYP2C9, luciferin-H luminescence, 60 min; series mostly up to 57.1 µM
# Cytochrome P450 2C9 (Homo sapiens), sequence (P11712 whole entry, looked up): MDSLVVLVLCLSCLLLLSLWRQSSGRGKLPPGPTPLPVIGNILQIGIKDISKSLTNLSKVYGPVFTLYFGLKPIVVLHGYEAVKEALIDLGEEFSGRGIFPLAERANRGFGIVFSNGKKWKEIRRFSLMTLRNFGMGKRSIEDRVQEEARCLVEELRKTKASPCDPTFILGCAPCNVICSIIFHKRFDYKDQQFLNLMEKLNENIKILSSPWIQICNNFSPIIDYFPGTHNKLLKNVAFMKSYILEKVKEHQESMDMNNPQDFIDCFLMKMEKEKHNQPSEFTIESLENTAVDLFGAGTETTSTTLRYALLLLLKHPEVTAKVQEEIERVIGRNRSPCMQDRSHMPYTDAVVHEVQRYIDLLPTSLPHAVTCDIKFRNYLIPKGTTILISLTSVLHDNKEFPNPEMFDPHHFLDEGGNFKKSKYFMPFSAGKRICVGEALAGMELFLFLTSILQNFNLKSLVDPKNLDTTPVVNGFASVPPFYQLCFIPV
# In short: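 10nM CYP2C9 + 100uM Luciferin-H (=KM), 25mM KPO4; cpd 10 min 37C; NADPH regen, 60 min 37C; stop/detect with P450 Glo-Buffer 20 min; luminescence. Norm. to 57uM sulphaphenazole as full inhibition.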
# [13] = qHTS Assay for Identification of Small Molecule Agonists for Hypoxia Response Element Signaling Pathway (AID 914; active = well fitted activation curve with a large enough effect in the signal ratio, with a control signal flat, not every such curve was filed as active; the % refers to the signal ratio; note: % of control where 0% means no effect); details: ME-180 (cervical carcinoma) HRE-bla reporter, beta-lactamase ratio, CoCl2, 17 h; activation: hits give high values
# In short: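 HRE-bla ME-180 cells with beta-lactamase reporter under hypoxia response element, compounds with EC50 CoCl2 for 17 hours at 37 C. CCF4 substrate, 460nm/530nm emission ratio gave %Activity; AC50 from titration series.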
Structure (SMILES),Potency [1],"activity change, negative = inhibition [2]",Potency [3],"activity change, negative = inhibition [4]","activity, negative = inhibition [5]",Potency [6],Potency [7],Potency [8],outcome [9],Potency [10],Potency [11],Potency [12],activation [13]
COc1cccc(Cn2c(=O)c(-c3cccc(C#N)c3)nc3cnc(Nc4ccccc4)nc32)c1,> 11.4 µM,-3.95%,inactive,-12.1%,-14.2%,> 46 µM,inactive,inactive,inactive,,,,
COC(=O)N1CCC2(CCCN(C(=O)Nc3ccccc3)C2)CC1,> 11.4 µM,-8.56%,inactive,8.44%,-0.296%,> 46 µM,inactive,inactive,inactive,,,,
COc1ccc(-n2c(=O)c(-c3ccc(Cl)cc3)nc3cncnc32)cc1,> 11.4 µM,-19.6%,5.01 µM (active),-2.56%,-6.47%,> 46 µM,inactive,,inactive,> 9.22 µM,inactive,,
COc1ccc(NC(=O)N2CC[C@@]3(CCCN(C(=O)c4c(C)noc4C)C3)C2)cc1,> 11.4 µM,-9.74%,inactive,-10.6%,-10.2%,> 46 µM,inactive,inactive,inactive,,inactive,inactive,-0.633%
